Assay outcomes from PubChem BioAssay.
DT40 TDP1 no CPT: qHTS for Inhibitors of human tyrosyl-DNA phosphodiesterase 1 (TDP1): qHTS in cells in absence of CPT; DT40 Tdp1-/- hTDP1 cells, no CPT, ATP luminescence, 48 h; Potency, µM (highest dose often 46.2 µM), without a hit: at the top dose activity change, negative = growth inhibition, most hits filed as inhibitors; actives 15% (n = 420,000); AID 686978, 2013; note: potency is the fitted concentration of half-maximal effect; nearly all actives have a fitted effect of over 55% in size
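Cells were dispensed at 400 per well, compounds added by pin tool, plates incubated ≥48 hr at 37 °C, then CellTiter-Glo added for 30 min at room temperature before luminescence reading. Line: DT40 Tdp1-/- complemented with hTDP1; camptothecin omitted.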
HT1080 IDH1KD tx: HT-1080 IDH1 knockdown cell toxicity (counter line) | HT-1080 IDH1 knockdown viability, ATP luminescence, 48 h | Potency, µM (doses to about 46.1 µM), for the others: top-dose activity, negative = toxicity, actives largely listed as cytotoxic | actives 2% (n = 360,000) | AID 686971;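 note: potency is the fitted concentration of half-maximal effect; 0% = DMSO wells and -100% = cell-free medium wells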
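CellTiter-Glo luminescence after 48 h compound exposure at 37 degrees C of IDH1-knockdown HT-1080 cells in 5% FBS RPMI. %Activity scaled between DMSO wells and cell-free media wells, with curves fitted and assigned curve classes.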
12-LOX inh: ALOX12 (human) lipoxygenase inhibition; purified 12hLO, xylenol orange hydroperoxide absorbance; actives 1.1% (n = 580,000); Potency, µM (series often up to 108 µM), without a hit: at the top dose activity change, negative = inhibition, most hits filed as inhibitors; P18054; AID 1671190; note: potency is the fitted concentration of half-maximal effect
Target sequence (P18054 whole entry, looked up): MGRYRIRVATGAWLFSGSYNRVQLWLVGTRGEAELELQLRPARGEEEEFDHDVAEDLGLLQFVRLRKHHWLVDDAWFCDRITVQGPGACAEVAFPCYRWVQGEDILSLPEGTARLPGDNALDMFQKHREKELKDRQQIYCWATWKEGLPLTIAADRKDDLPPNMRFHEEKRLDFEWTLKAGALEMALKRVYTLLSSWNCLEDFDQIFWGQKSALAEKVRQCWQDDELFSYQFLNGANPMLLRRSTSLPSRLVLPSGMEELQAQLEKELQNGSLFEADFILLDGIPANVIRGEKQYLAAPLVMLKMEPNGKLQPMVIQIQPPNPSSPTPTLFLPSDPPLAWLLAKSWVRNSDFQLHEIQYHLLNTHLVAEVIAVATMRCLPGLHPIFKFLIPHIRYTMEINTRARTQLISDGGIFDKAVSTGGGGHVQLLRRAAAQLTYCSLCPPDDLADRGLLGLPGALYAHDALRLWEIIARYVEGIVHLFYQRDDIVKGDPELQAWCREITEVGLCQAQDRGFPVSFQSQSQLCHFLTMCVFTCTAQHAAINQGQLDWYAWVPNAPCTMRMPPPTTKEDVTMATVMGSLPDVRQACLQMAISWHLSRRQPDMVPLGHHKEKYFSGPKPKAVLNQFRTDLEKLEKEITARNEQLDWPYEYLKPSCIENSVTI
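Purified human 12hLO (150 nM final) in 25 mM Hepes, 0.01% Triton X-100, pH 7.0 was preincubated 15 min at room temperature with compound. Then 40 uM arachidonic acid was added, 30 min. Hydroperoxide was read by Fe-XO absorbance ratio 573/405 nm.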
IL-1B inflam inh: inflammasome signaling inhibition, IL-1 beta readout; THP-1 LPS/ATP IL-1B secretion, AlphaLISA, 16 h; hits give low values; activity change, % at 57.5 µM; actives 4.7% (n = 360,000); AID 743279; in the data active = activity change below about -50%; inconclusive = mostly about -30% to -49%
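THP-1 cells pretreated 1 hr with compounds (up to 57.5 uM final), then stimulated with LPS (250 ng/mL final) plus ATP (1.25 mM final); secreted IL-1B measured by AlphaLISA after 16 hr, decreased signal indicating inhibition.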
HT1080-NT tox: kills 2HG-producing HT-1080-NT fibrosarcoma cells. HT-1080-NT fibrosarcoma viability, CellTiter-Glo ATP luminescence, 48 h. Potency, µM (doses to about 46.1 µM), for the others: top-dose activity, negative = less viability, usual class: cytotoxic. actives 1.6% (n = 360,000). AID 686970;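 note: NT is the 2HG producing partner of a matched IDH1 knockdown line; potency is the fitted concentration of half-maximal effect; 0% = DMSO-treated cells and -100% = media-only wells without cells; nearly all actives have a fitted effect of over 55% in size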
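Fibrosarcoma NT cells, 750 per well in 5% FBS RPMI, were exposed to compound for 48 hours. Viability: CellTiter-Glo luminescence.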
DT40 TDP1 CPT: growth inhibition of DT40 Tdp1-/-;hTDP1 cells with camptothecin (screen for TDP1 inhibitors). chicken DT40 Tdp1-/-;hTDP1 cells + 20 nM CPT, ATP luminescence, 48 h. actives 12% (n = 420,000). Potency, µM (series often up to 46.2 µM), without a hit: top-dose activity change, negative = growth inhibition, hits mostly inhibitors. AID 686979; note: potency is the fitted concentration of half-maximal effect; nearly all actives have a fitted effect of over 55% in size
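Chicken DT40 Tdp1-/- cells complemented with human TDP1, 400 cells/well, exposed to compounds plus 20 nM camptothecin for at least 48 h at 37 C; viability read as ATP content by CellTiter-Glo luminescence.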
Starred values were filed as active, the others as inactive; ? = inconclusive; / = no result shown; [ ] = remark or other dose. Only a selection was taken, and hits are over-represented in it overall. Unless noted, calls come from the whole dose curve; as a rule, active = well fitted curve in the direction sought with a large enough effect; inconclusive = small, poorly fitted or top-dose-only effect, or another doubt; inactive = no such curve, though single readings can be large; an effect the other way counts as inactive or inconclusive. Unless noted, % is set by controls: 0 for no effect and ±100 for the full control effect.

SMILES | DT40 TDP1 no CPT | HT1080 IDH1KD tx | 12-LOX inh | IL-1B inflam inh | HT1080-NT tox | DT40 TDP1 CPT
CC/C=C/C(=O)N1CC2(CC(c3cccc(NC(=O)CCCCC)c3)=NO2)C[C@H]1C(N)=O (stereo partly drawn) | 0% | 2% | -3% | -7 | 0% | 6%
O=C(OCc1cccc(Cl)c1)c1cc(S(=O)(=O)N2CCCCC2)ccc1N1CCOCC1 | 29µM* | -21% | 0% | 0 | -14% | 16µM*
NS(=O)(=O)c1ccc(NN=C2CCCC2)c([N+](=O)[O-])c1 | / | / | 61% | / | / | /
Cc1cc(C)c(C#N)c(SCC(=O)Nc2ccc3c(c2)OCO3)n1 | -23% | 13% | 0% | 46 | 16% | -18%
Cc1cccc2sc(N(CCCN(C)C)C(=O)c3sc4ccccc4c3Cl)nc12 | 23µM* | -14% | -27% | 0 | -8% | 16µM*
CC(C)(C)n1nnnc1C(c1cccnc1)N1CCN(c2ccccc2F)CC1 (stereo not drawn) | 0% | 5% | 0% | 20 | 13% | 0%
Cc1nc(OCC(=O)c2ccc(Cl)cc2)c(C#N)c2c1COC(C)(C)C2 | ? | 3% | 0% | -18 | 2% | ?
CC1Cc2cc(S(=O)(=O)N3CCN(c4ccccc4F)CC3)ccc2N1C(=O)C1CC1 (stereo not drawn) | 23µM* | -22% | 9% | -29 | -20% | ?
O=C(Nc1cc(Cl)ncn1)c1ccccc1 | 14% | 1% | 0% | -63* | -1% | 18%
COc1ccc(OCCn2c(C(C)Oc3ccccc3)nc3ccccc32)cc1 (stereo not drawn) | ? | / | -22% | / | / | ?
c1ccc(Cc2nnc([C@H]3CCN(CC4CCCCC4)C3)o2)cc1 | / | / | 89%[176 µM] | / | / | /
O=C(CN1CCN(CC(=O)Nc2cccc(F)c2)CC1)NCCc1c[nH]c2ccccc12 | / | / | 13% | / | / | /
Cc1ccc(-c2nnc(Nc3cccc(C(F)(F)F)c3)c3ccccc23)cc1S(=O)(=O)N1CCOCC1 | 8.2µM* | / | -3% | / | / | 9.2µM*
O=C(c1cc2ccccc2oc1=O)N(c1ccc(Cl)cc1)C1C=CS(=O)(=O)C1 (stereo not drawn) | ? | 10% | -20% | 0 | 8% | 16µM*
COc1cccc(CNC(=O)C(C)n2c(=O)cc(-c3ccccc3)c3c(C)nn(C)c32)c1 (stereo not drawn) | -49% | / | -29% | / | / | ?
CN(C)CCNC(=O)c1ccc(-c2nn(C)c(=O)c3ccccc23)cc1 | -18% | -1% | -16% | 16 | 1% | ?
CCO[C@H]1OC(C(=O)NCc2nc3ccccc3[nH]2)=C[C@@H](c2cn(C(C)=O)c3ccccc23)[C@@H]1CCCO | 18µM* | -9% | 10% | -14 | -9% | ?
COc1ccc(C(C)(C)C)cc1NC(=O)c1[nH]c(C)c(C(C)=O)c1C | 16µM* | -15% | ? | -2 | ? | -1%
COC(=O)[C@]12CCCCC=C1N(Cc1ccc3c(c1)OCO3)C(=O)[C@H](CC(=O)N1CCC(c3ccccc3)CC1)C2 | 18µM* | -13% | -4% | -13 | -24% | ?
Fc1c(F)c(C(F)(F)F)c(F)c(F)c1N/N=C/c1ccc(Cl)cc1Cl | / | / | 4% | / | / | /
CCc1ccc(OCC(=O)Nc2ccc(-c3nc4ncccc4o3)cc2)cc1 | -10% | / | ? | / | / | -16%
CC(=O)c1cccc(NC(=O)c2ccc(-c3c(C)noc3C)c3ccoc23)c1 | ? | ? | ? | 77 | 25% | 16µM*
CC(=O)NCc1cc(C)cc2c(C)c(C)[nH]c12 | / | / | -12% | / | / | /
COc1cc(/C=C(/C#N)C(=O)Nc2ccccc2C(F)(F)F)cc(Br)c1OC | / | / | -19% | / | / | /
COc1ccc(CNC(=O)c2ccc(Cn3nc(C)c([N+](=O)[O-])c3C)o2)cc1 | 23µM* | -15% | -4% | -23 | 0% | ?
SMILES | DT40 TDP1 no CPT | HT1080 IDH1KD tx | 12-LOX inh | IL-1B inflam inh | HT1080-NT tox | DT40 TDP1 CPT
Cc1nn(C)c(C)c1Nc1ccc(N2C(=O)C3C4C=CC(C4)C3C2=O)cc1[N+](=O)[O-] (stereo not drawn) | 23µM* | -1% | 0% | 44 | 17% | ?
Cc1ccc(S(=O)(=O)N(C)c2ccc(C(=O)NCCc3ccccc3)cc2)cc1 | ? | -10% | ? | -1 | -5% | ?
CN(CCc1ccccc1)C(=O)c1ccc(NC(=O)Cc2ccc(NC(=O)C3CCN(C(=O)CCc4ccccc4)CC3)cc2)cc1 | 7.3µM* | ? | 1% | 23 | ? | 15µM*
COC[C@@H]1CN(C(=O)c2cccc(C#N)c2)C[C@H]1c1ccccn1 | / | / | 16% | / | / | /
Cc1cccc(N2CCN(C(c3ccccc3)c3nnnn3C(C)(C)C)CC2)c1C (stereo not drawn) | 23µM* | 2% | 10% | -12 | 7% | ?
CCOC(=O)C1(CCCc2ccccc2)CCN(C(=O)CCN2CCCCC2=O)CC1 | 16µM* | -1% | 0% | -5 | 7% | ?
O=c1c2ccccc2nc(-c2ccccc2)n1O | -2% | -6% | ? | 0 | -1% | 2.1µM*
COCCn1ncc(N2CCCC(CC(=O)NCCc3ccccc3)C2)cc1=O (stereo not drawn) | / | / | 28% | / | / | /
Cc1c(N=Nc2c(-c3ccc([N+](=O)[O-])cc3)[nH]n(C(N)=S)c2=O)cccc1[N+](=O)[O-] | 2.9µM* | ? | ? | ? | ? | 2.9µM*
O=C(NCc1cccc(C(F)(F)F)c1)c1cccc2c1C(=O)c1ccc(N3CCC(Cc4ccccc4)CC3)cc1S2(=O)=O | 7.3µM* | 11% | / | -2 | ? | ?
Cc1ccc(Nc2cc(C)c3ccc(O)cc3n2)cc1C | 18µM* | -22% | ? | -18 | -23% | 18µM*
COc1ccc(C(CNC(=O)c2cc3ccccc3cc2O)N2CCOCC2)cc1 (stereo not drawn) | ? | -12% | -9% | -7 | -22% | ?
O=C(CCNS(=O)(=O)c1ccccc1C(F)(F)F)N1CCCCCCC1 | 2% | 2% | 15% | -2 | 6% | -27%
N#CC(C(=O)NCCc1ccccc1)c1nc2ccccc2nc1N1CCCCC1 (stereo not drawn) | -27% | -2% | 9% | -3 | -1% | 21µM*
COC(=O)CCC1(C)C(=C(C)C)CCC(C)C1COc1ccc2ccc(=O)oc2c1 (stereo not drawn) | / | / | 3% | / | / | /
COCC1CCN(C(=O)c2cc(COc3cccc4cnccc34)on2)CC1 | 4.1µM* | -27% | 4% | -53* | -16% | 9.2µM*
Cc1cc(OCC(=O)NC(C)C)c2c(C)c(C)c(=O)oc2c1 | / | / | 4% | / | / | /
O=C(Cn1nc(-c2ccco2)ccc1=O)Nc1ccccc1 | / | / | -19% | / | / | /
Cc1cc(C(=O)Nc2cccc(-c3ccc(N4CCOCC4)nn3)c2)ccc1[N+](=O)[O-] | 26µM* | -10% | -9% | -7 | -21% | ?
COc1cc(OC)c(N(C)C(=O)c2sc3nc4n(c(=O)c3c2C)CCCC4)cc1Cl | 16µM* | / | -4% | / | / | ?
COc1ccc(S(=O)(=O)N(C)C[C@H]2Oc3c(NC(=O)C4CC4)cccc3C(=O)N([C@H](C)CO)C[C@@H]2C)cc1 | -15% | -17% | -19% | 15 | 0% | 16µM*
